# Publication PMC7862700, “An all-to-all approach to the identification of sequence-specific readers for epigenetic DNA modifications on cytosine”
# Key:
# Assay in all cases: DAPPL (digital affinity profiling via proximity ligation, sequencing); 10 mM Tris-HCl pH 7.5, 50 mM NaCl, 1 mM DTT, 4% glycerol, room temperature, 30 min; GST-TFs on glutathione beads, 16-mer random dsDNA library, 0.1% formaldehyde crosslink after washing; high values mean tight binding
# [1] = target: T1, FLI1 (Homo sapiens, UniProt Q01543 1-452); conditions: protein: recombinant; tags: N-terminal GST; dsDNA, one strand shown
# T1 sequence: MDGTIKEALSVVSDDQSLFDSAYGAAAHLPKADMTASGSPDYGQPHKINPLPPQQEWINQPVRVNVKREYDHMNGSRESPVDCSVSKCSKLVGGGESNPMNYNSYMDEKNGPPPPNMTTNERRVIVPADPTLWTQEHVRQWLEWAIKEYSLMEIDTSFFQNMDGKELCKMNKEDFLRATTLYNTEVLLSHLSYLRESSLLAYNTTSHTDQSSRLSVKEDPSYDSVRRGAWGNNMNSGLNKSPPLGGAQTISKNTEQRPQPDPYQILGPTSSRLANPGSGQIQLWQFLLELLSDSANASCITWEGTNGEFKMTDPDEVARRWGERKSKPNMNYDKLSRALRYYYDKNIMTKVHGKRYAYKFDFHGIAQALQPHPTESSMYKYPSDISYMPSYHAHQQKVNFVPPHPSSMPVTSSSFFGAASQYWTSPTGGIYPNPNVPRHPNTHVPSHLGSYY
# Outline: (§1)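 Binding signal is each hexamer's read frequency for a factor divided by its frequency in the tag-only sample. The factors were GST-fused human transcription factors from yeast, captured on glutathione beads, DNA-barcoded and pooled with that sample. Pools were incubated with 200 nmole of a random double-stranded 16-mer DNA library in Tris/NaCl/DTT/glycerol buffer at room temperature for 30 min, then washed, crosslinked with 0.1% formaldehyde, proximity-ligated with BsaI/T4 ligase (1 h, 37 °C), PCR-amplified and sequenced on an Illumina NextSeq500.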
# [2] = target: T2, ELK1 (Homo sapiens, UniProt P19419 1-428); conditions: protein: recombinant; tags: N-terminal GST; dsDNA, one strand shown
# T2 sequence: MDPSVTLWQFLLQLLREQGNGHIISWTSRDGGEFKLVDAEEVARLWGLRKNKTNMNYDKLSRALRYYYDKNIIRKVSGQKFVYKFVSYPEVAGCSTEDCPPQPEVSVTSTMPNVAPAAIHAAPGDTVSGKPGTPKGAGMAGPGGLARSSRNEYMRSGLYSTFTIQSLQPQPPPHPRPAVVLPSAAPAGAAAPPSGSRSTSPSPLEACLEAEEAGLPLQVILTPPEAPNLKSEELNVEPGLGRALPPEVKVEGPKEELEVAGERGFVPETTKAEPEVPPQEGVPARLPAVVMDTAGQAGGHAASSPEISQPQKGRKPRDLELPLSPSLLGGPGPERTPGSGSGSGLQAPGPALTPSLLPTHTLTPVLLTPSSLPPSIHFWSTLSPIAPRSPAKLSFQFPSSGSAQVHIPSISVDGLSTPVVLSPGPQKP
# Outline: as §1
# [3] = target: T3, GABPA (Homo sapiens, UniProt Q06546 1-454); conditions: protein: recombinant; tags: N-terminal GST; dsDNA, one strand shown
# T3 sequence: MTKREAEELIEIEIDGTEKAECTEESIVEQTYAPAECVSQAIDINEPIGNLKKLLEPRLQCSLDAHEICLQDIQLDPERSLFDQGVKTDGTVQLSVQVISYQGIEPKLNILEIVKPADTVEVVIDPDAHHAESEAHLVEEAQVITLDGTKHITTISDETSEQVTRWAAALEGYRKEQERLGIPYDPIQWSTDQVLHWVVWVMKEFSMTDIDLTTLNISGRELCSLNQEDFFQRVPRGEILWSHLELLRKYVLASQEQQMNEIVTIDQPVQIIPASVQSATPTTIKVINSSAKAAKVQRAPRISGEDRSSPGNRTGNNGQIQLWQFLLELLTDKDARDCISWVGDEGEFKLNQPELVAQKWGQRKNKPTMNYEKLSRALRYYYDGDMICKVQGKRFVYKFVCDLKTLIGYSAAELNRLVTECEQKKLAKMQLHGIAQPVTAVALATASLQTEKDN
# Outline: as §1
# [4] = target: T4, ERG (Homo sapiens, UniProt P11308 1-479); conditions: protein: recombinant; tags: N-terminal GST; dsDNA, one strand shown
# T4 sequence: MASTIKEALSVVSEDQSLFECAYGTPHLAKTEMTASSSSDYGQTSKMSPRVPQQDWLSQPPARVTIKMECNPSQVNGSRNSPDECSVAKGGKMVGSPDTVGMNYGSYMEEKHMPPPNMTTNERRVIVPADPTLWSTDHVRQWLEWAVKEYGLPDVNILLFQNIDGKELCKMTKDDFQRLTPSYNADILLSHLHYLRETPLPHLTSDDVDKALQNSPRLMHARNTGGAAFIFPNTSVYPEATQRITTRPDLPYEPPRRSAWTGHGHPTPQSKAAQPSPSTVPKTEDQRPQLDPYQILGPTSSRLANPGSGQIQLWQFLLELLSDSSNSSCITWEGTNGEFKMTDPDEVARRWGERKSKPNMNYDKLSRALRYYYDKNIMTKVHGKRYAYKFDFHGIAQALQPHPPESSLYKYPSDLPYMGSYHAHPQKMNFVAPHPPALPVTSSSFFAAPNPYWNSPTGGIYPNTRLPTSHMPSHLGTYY
# Outline: as §1
# [5] = target: ELF1 (Homo sapiens, UniProt P32519 1-619); conditions: protein: recombinant; tags: N-terminal GST; dsDNA, one strand shown
# Outline: as §1
# [6] = target: T5, EHF (Homo sapiens, UniProt Q9NZC4 1-300); conditions: protein: recombinant; tags: N-terminal GST; dsDNA, one strand shown
# T5 sequence: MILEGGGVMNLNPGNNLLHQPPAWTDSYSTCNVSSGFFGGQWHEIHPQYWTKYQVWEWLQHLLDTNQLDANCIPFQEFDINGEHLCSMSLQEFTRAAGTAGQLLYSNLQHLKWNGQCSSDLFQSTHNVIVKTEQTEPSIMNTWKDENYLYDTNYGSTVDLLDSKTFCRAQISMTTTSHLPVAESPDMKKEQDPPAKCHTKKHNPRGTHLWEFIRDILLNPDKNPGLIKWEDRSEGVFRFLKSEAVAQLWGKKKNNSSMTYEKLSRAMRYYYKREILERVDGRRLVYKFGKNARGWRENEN
# Outline: as §1
# [7] = target: SPI1 (Homo sapiens, UniProt P17947 1-270); conditions: protein: recombinant; tags: N-terminal GST; dsDNA, one strand shown
# Outline: as §1
# [8] = target: SPIB (Homo sapiens, UniProt Q01892 1-262); conditions: protein: recombinant; tags: N-terminal GST; dsDNA, one strand shown
# Outline: as §1
# [9] = target: T6, ELK3 (Homo sapiens, UniProt P41970 1-407); conditions: protein: recombinant; tags: N-terminal GST; dsDNA, one strand shown
# T6 sequence: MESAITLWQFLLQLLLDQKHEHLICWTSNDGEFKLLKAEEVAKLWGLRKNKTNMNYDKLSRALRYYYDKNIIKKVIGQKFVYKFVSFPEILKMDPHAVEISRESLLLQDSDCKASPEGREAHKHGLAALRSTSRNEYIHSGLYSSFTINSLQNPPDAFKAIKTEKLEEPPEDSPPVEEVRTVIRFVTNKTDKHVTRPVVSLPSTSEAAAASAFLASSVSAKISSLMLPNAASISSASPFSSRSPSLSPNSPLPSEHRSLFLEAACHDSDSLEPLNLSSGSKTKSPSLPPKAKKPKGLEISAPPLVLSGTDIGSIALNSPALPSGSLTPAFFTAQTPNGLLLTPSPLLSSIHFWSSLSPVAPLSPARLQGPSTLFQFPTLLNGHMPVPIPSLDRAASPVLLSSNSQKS
# Outline: as §1
# [10] = target: T7, FEV (Homo sapiens, UniProt Q99581 1-238); conditions: protein: recombinant; tags: N-terminal GST; dsDNA, one strand shown
# T7 sequence: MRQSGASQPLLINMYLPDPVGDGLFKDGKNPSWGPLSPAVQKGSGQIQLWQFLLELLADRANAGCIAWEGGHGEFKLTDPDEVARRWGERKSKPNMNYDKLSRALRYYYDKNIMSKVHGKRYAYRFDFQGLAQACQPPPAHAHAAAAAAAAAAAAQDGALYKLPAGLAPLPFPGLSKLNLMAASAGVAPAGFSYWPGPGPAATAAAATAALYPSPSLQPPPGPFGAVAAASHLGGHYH
# Outline: as §1
# [11] = target: ETV5 (Homo sapiens, UniProt P41161 1-510); conditions: protein: recombinant; tags: N-terminal GST; dsDNA, one strand shown
# Outline: as §1
# [12] = target: HSF1 (Homo sapiens, UniProt Q00613 1-529); conditions: protein: recombinant; tags: N-terminal GST; chain copies: 3; dsDNA, one strand shown
# Outline: as §1
# [13] = target: T8, SPIC (Homo sapiens, UniProt Q8N5J4 1-248); conditions: protein: recombinant; tags: N-terminal GST; dsDNA, one strand shown
# T8 sequence: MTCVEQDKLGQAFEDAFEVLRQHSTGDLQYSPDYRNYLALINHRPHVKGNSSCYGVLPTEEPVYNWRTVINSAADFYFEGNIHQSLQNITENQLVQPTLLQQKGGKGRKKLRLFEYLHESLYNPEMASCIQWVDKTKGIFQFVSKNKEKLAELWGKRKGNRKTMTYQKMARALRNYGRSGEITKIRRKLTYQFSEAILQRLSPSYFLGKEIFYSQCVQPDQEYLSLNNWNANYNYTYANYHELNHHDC
# Outline: as §1
# [14] = target: ELF4 (Homo sapiens, UniProt Q99607 1-663); conditions: protein: recombinant; tags: N-terminal GST; dsDNA, one strand shown
# Outline: as §1
# [15] = target: T9, ELK4 (Homo sapiens, UniProt P28324-2 1-405); conditions: protein: recombinant; tags: N-terminal GST; dsDNA, one strand shown
# T9 sequence: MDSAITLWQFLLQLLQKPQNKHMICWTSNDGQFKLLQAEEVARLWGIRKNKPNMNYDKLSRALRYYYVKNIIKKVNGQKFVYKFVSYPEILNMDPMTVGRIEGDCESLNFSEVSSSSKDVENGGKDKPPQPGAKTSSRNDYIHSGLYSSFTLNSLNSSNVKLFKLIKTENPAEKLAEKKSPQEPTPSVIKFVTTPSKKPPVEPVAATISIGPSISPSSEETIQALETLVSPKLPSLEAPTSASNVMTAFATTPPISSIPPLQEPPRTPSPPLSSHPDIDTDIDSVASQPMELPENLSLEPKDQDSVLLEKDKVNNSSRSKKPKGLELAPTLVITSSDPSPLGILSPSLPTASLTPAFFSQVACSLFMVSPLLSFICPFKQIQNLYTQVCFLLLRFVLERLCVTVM
# Outline: as §1
# [16] = target: T10, ETV2 (Homo sapiens, UniProt O00321 1-342); conditions: protein: recombinant; tags: N-terminal GST; dsDNA, one strand shown
# T10 sequence: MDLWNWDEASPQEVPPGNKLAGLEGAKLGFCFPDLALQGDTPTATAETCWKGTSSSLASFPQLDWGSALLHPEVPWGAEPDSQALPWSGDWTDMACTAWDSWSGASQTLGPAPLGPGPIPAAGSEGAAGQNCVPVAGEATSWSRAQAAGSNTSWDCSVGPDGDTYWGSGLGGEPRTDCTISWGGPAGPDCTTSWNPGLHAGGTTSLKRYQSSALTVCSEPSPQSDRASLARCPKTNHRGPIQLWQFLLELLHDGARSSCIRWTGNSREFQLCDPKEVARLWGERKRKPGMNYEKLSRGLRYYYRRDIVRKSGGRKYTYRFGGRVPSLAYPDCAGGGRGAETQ
# Outline: as §1
# [17] = target: T11, ELF3 (Homo sapiens, UniProt P78545 1-371); conditions: protein: recombinant; tags: N-terminal GST; dsDNA, one strand shown
# T11 sequence: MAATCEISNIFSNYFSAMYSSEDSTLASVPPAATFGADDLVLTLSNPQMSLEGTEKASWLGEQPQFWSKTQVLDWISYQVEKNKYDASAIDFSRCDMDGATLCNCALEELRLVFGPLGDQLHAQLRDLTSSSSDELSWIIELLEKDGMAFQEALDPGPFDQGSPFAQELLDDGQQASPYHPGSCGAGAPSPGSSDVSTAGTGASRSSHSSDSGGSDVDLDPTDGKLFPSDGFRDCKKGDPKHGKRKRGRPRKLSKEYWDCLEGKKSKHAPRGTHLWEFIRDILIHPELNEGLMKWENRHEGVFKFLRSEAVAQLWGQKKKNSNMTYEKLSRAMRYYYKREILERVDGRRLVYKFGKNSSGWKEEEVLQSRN
# Outline: as §1
# [18] = target: CRX (Homo sapiens, UniProt O43186 1-299); conditions: protein: recombinant; tags: N-terminal GST; dsDNA, one strand shown
# Outline: as §1
# [19] = target: ETV1 (Homo sapiens, UniProt P50549 1-477); conditions: protein: recombinant; tags: N-terminal GST; dsDNA, one strand shown
# Outline: as §1
# Chain of CRX (O43186 whole entry): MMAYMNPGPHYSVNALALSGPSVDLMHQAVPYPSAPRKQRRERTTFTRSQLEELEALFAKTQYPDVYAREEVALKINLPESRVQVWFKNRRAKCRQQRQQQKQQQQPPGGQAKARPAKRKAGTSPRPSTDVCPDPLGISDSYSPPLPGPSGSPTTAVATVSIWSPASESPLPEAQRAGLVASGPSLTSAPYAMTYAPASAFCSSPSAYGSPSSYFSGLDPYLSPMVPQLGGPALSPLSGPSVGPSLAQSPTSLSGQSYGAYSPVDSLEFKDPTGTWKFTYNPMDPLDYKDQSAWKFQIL
# Chain of ETV5 (P41161 whole entry): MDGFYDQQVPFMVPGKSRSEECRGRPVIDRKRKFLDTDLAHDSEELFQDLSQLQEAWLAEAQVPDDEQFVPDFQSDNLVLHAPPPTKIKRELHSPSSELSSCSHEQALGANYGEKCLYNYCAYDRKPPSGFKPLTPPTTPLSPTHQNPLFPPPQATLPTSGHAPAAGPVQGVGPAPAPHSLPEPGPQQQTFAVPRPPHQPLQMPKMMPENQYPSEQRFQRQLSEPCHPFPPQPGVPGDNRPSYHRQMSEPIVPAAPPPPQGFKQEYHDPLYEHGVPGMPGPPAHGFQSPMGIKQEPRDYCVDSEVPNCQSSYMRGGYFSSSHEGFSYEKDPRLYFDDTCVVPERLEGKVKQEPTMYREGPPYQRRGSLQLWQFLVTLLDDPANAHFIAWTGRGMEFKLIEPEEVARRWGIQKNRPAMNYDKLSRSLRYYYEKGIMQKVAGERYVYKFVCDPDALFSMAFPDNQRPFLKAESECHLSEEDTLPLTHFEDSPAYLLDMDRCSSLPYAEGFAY
# Chain of ELF4 (Q99607 whole entry): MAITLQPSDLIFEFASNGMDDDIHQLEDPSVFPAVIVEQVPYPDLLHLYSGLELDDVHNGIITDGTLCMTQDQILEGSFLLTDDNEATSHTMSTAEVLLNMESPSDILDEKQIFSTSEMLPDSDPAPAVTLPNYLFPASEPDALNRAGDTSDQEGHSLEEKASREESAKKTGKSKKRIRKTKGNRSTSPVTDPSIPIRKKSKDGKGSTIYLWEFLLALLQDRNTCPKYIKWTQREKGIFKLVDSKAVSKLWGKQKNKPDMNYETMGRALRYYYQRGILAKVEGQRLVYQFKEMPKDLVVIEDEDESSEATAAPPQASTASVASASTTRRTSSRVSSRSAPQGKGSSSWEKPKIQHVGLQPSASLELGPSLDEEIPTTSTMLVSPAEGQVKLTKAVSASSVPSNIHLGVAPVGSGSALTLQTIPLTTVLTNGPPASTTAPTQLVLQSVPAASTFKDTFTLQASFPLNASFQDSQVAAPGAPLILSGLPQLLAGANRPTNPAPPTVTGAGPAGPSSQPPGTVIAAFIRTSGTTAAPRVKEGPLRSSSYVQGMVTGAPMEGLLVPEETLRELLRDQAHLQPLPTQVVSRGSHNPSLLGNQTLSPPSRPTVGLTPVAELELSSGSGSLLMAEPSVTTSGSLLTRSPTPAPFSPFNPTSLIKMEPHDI
# Chain of ETV1 (P50549 whole entry): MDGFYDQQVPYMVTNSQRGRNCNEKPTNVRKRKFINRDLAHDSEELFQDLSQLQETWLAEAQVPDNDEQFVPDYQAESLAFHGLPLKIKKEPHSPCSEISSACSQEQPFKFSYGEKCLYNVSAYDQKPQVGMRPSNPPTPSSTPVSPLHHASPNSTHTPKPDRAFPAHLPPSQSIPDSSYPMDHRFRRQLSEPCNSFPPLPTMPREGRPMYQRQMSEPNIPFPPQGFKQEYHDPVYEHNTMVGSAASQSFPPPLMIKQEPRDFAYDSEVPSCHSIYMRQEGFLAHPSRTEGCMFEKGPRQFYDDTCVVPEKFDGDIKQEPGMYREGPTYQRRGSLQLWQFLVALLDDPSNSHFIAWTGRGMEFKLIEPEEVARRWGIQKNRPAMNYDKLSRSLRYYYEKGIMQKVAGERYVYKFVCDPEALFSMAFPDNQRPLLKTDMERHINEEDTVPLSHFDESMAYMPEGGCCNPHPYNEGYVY
# Chain of ELF1 (P32519 whole entry): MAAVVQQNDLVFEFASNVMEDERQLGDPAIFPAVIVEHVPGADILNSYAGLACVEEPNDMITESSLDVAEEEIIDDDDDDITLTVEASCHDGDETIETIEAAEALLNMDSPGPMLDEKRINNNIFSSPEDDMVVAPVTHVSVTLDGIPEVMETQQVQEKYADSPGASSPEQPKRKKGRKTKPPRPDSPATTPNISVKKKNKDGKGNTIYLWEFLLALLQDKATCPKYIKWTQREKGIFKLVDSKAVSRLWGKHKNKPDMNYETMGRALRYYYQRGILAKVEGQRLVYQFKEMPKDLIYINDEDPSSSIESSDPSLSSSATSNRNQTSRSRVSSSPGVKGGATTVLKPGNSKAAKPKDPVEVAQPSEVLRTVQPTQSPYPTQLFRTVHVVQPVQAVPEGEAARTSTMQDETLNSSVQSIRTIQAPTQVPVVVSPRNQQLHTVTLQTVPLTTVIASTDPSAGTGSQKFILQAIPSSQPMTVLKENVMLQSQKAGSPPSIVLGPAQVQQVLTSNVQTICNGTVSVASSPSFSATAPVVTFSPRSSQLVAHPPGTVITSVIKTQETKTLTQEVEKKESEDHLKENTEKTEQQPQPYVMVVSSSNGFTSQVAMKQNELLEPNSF
# Chain of SPIB (Q01892 whole entry): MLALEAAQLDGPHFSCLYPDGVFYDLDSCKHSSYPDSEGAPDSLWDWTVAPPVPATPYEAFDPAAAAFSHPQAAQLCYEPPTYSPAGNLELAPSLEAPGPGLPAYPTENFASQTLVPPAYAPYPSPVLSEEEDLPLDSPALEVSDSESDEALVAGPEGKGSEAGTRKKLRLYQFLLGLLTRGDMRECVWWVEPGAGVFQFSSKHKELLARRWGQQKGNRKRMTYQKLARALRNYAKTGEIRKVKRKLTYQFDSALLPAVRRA
# Chain of HSF1 (Q00613 whole entry): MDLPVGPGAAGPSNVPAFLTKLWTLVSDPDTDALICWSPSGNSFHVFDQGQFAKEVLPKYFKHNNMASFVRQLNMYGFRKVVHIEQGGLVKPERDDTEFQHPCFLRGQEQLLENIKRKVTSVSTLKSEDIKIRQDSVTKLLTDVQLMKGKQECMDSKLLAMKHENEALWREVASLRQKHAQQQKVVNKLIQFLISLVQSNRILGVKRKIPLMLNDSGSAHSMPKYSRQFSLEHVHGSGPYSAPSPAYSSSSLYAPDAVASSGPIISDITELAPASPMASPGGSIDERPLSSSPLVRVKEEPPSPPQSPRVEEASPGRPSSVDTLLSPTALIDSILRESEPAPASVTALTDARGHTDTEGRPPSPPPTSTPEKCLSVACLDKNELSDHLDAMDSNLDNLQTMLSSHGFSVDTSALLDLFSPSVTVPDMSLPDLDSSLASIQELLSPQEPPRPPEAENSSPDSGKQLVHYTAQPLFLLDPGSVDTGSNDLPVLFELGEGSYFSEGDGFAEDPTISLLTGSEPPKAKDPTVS
sequence,measurement,setting,value
CTAAGC,binding signal,[1],"1.09 fold enrichment (6-mer frequency, TF over GST control)"
same,binding signal,[2],"1.06 fold enrichment (6-mer frequency, TF over GST control)"
same,binding signal,[3],"1.08 fold enrichment (6-mer frequency, TF over GST control)"
same,binding signal,[4],"1.11 fold enrichment (6-mer frequency, TF over GST control)"
same,binding signal,[5],"1.15 fold enrichment (6-mer frequency, TF over GST control)"
same,binding signal,[6],"1.14 fold enrichment (6-mer frequency, TF over GST control)"
same,binding signal,[7],"1.03 fold enrichment (6-mer frequency, TF over GST control)"
same,binding signal,[8],"1.16 fold enrichment (6-mer frequency, TF over GST control)"
same,binding signal,[9],"1.03 fold enrichment (6-mer frequency, TF over GST control)"
same,binding signal,[10],"1.05 fold enrichment (6-mer frequency, TF over GST control)"
same,binding signal,[11],"1.05 fold enrichment (6-mer frequency, TF over GST control)"
same,binding signal,[12],"1.56 fold enrichment (6-mer frequency, TF over GST control)"
same,binding signal,[13],"1.08 fold enrichment (6-mer frequency, TF over GST control)"
same,binding signal,[14],"1.09 fold enrichment (6-mer frequency, TF over GST control)"
same,binding signal,[15],"1.16 fold enrichment (6-mer frequency, TF over GST control)"
same,binding signal,[16],"1.17 fold enrichment (6-mer frequency, TF over GST control)"
same,binding signal,[17],"1.12 fold enrichment (6-mer frequency, TF over GST control)"
same,binding signal,[18],"2.45 fold enrichment (6-mer frequency, TF over GST control)"
same,binding signal,[19],"1.06 fold enrichment (6-mer frequency, TF over GST control)"
